According to ChEMBL document CHEMBL3988442, “University of Dundee, Small-Polar-MMV Screening Library” (2021):
Among all 69,000 compounds or so, about 950 (1.4%) showed an effect of 50% or more. Only a selection was taken, and strong results are over-represented in it overall.

test system: Mycobacterium tuberculosis; test: Cornell M. t heat shock assay; type: functional, organism-based; parameters: dose or concentration left out as unconfirmed; note: in the data most compounds retested in dose-response had high values

**Q.** With `Cc1nn(C)cc1S(=O)(=O)NCC(c1ccccc1)N1CCCCCC1.Cl` (configuration not stated) as the compound, how does the “Percent Effect” value read?
**A.** -15.55%

**Q.** With `Cc1ccc(C(C)NCCc2nccn2Cc2ccccc2)o1` (configuration not stated) as the compound, how does the “Percent Effect” value read?
**A.** -11.63%

**Q.** With `CCn1ccnc1CN1CCCC1Cn1cc(C)cn1` (configuration not stated) as the compound, how does the “Percent Effect” value read?
**A.** 89.45%

**Q.** `COc1cccc(CNC(Cc2cccs2)c2nc(C)c(C)s2)c1OC.Cl` (configuration not stated) was tested. Which “Percent Effect” value did it give?
**A.** -9.078%

**Q.** `Cc1cnnn1Cc1ncn2c1CN(Cc1cccs1)CCC2.O=C(O)C(F)(F)F` was tested. Which “Percent Effect” value did it give?
**A.** 1.772%

**Q.** `CCc1cc(=O)[nH]c(SCc2ccccn2)n1` was tested. Which “Percent Effect” value did it give?
**A.** 70.99%

**Q.** `O=C(O)C(F)(F)F.O=C(c1cccc(F)c1)N1C[C@H]2CN(Cc3ccccn3)C[C@H]2C1` was tested. Which “Percent Effect” value did it give?
**A.** -10.41%

**Q.** With `Cc1cc(CCC(=O)N(C)C)nc(C2CCCCN2)n1.Cl.Cl` (configuration not stated) as the compound, how does the “Percent Effect” value read?
**A.** -7.222%

**Q.** For `Cc1cnn(CC2CCCN2Cc2nc3ccccc3nc2C)c1` (configuration not stated), which “Percent Effect” value is on record?
**A.** 7.151%

**Q.** With `COCC(=O)NC[C@H]1CC[C@H](c2nnc(-c3ccncc3)o2)CC1` as the compound, how does the “Percent Effect” value read?
**A.** -43.76%

**Q.** `CCc1n[nH]c(C(=O)NCCn2ccnc2C)c1C` was tested. Which “Percent Effect” value did it give?
**A.** -101%

**Q.** Which “Percent Effect” value does the source give for `COCCC(=O)N1CC2(CCN(Cc3ccccc3Cl)CC2)C1.O=C(O)C(F)(F)F` here?
**A.** 12.96%

**Q.** Which “Percent Effect” value does the source give for `CN(CCc1ccncc1)Cc1nccn1Cc1ccccc1` here?
**A.** 9.887%

**Q.** With `COc1cccc(-c2nc(CNCCCn3cccn3)cs2)c1` as the compound, how does the “Percent Effect” value read?
**A.** 37.34%

**Q.** For `COc1ccccc1N1CCN(C(=O)Cn2nccc2C)CC1(C)C`, which “Percent Effect” value is on record?
**A.** 90.85%

**Q.** How did the “Percent Effect” value turn out when `Cc1nc2[nH]cnc(NCCCN3CCOCC3)c-2n1` was run?
**A.** -13.88%

**Q.** With `Cc1noc(C)c1CN1C(=O)[C@H]2CC[C@@H]1CN(Cc1cccnc1N)C2` as the compound, how does the “Percent Effect” value read?
**A.** 4.913%

**Q.** `Cc1cnn(CC2CCCCN2Cc2cnc(C)s2)c1` (configuration not stated) was tested. Which “Percent Effect” value did it give?
**A.** 18.92%

**Q.** For `Cn1cc(CNC2CCCOc3c2ccc2ccccc32)cn1` (configuration not stated), which “Percent Effect” value is on record?
**A.** 11.28%

**Q.** How did the “Percent Effect” value turn out when `CC(=O)N1CCC12CCN(Cc1ccco1)CC2.O=C(O)C(F)(F)F` was run?
**A.** -13.47%

**Q.** With `c1cncc(COc2ccccc2CNC2CCc3ncnn3C2)c1` (configuration not stated) as the compound, how does the “Percent Effect” value read?
**A.** 103.3%

**Q.** Which “Percent Effect” value does the source give for `COc1ccc(CN(C(=O)C2CCOCC2)c2ccncc2)cc1` here?
**A.** -4.775%
